Test results reported in PubChem BioAssay (NCI).
The panel holds about 79,000 compounds, 15% with a hit somewhere; the sample as a whole holds those more often. Active and inactive are the calls of the source. Cut-off read from the data, not from the text of the source: active = growth inhibition above about 70%; inactive = the rest.

test: NCI Yeast Anticancer Drug Screen. Data for the cln2 rad14 strain (AID 165);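 note: 0% = growth equal to vehicle treated cultures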; conditions: S. cerevisiae cln2 rad14 strain, at 50.0 µM, hits give high values
Procedure, shortened: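 Yeast strain cln2 rad14, bearing defects in cell cycle control and DNA repair, serves as the test system; values reflect growth inhibition compared with vehicle.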

SMILES | growth inhibition
CC1=CC2OC3CC4OC(=O)/C=C/C=C/C(C(C)O)OCC(=O)C(C)CC(=O)OCC2(CC1)C4(C)C31CO1 (stereo unspecified) | 91.3% (active)
Cc1cc(=O)oc2c3c(ccc12)OC(c1ccc(Br)cc1)CC3=O (stereo unspecified) | -12.8% (inactive)
OCC(O)C(O)C(O)/C=N\Nc1ccccc1 (stereo unspecified) | 43% (inactive)
CN(C)Cc1ccc2[nH]c3c(c2c1)CCCC3 | 21.2% (inactive)
CC(C)CCCC(C)C1CCC2C3CC=C4OC(=O)CCC4(C)C3CCC12C (stereo unspecified) | 85.2% (active)
CC(C(=O)c1ccc2cc(Br)c3ccccc3c2c1)N(C)C (stereo unspecified) | 99.5% (active)
O=[N+]([O-])c1ccccc1SCc1ccccc1 | 44% (inactive)
C(=P(c1ccccc1)(c1ccccc1)c1ccccc1)[P+](c1ccccc1)(c1ccccc1)c1ccccc1 | 98.7% (active)
CCOC(=O)N1CCN(C(=S)N/N=C(\C)c2ncccn2)CC1 | 99.1% (active)
CCC1(C)C(C#N)(C#N)C1(C#N)C#N | 43.7% (inactive)
Cc1ccccc1C(O)(c1ccccc1C)C1(O)CCN(C)CC1 | 91.8% (active)
Oc1c(C(Nc2ccccn2)c2ccccc2)ccc2cccnc12 (stereo unspecified) | 93% (active)
Cc1ccc(C(CN(C)C)C(=O)c2ccccc2)cc1C (stereo unspecified) | -23.6% (inactive)
COC(=O)/C=C(\NC1CC(OC2C[C@](O)(C(C)=O)Cc3c(O)c4c(c(O)c32)C(=O)c2c(OC)cccc2C4=O)OC(C)C1O)C(=O)OC (stereo partly specified) | 94.9% (active)
CC1(C)C/C(=N/NC(N)=S)C(=NO)/C(=N\NC(N)=S)C1 | 23.4% (inactive)
Cc1cc2c(c(C(N)=O)c1C)-c1cccc(F)c1C2=O | 75.5% (active)
